# Measured values reported in the supplement of paper PMC6555819.
# Tested on: PXR:RXRa (NR concentration 270 nM, RXRa partner concentration 90 nM)
# Assay: PBM binding z-score (relative to random genomic background probes); higher = stronger binding; sequences stand for … in GC…GCGATTGACAGCGTAGAATGAAGG
# Summary of the method: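 Custom Agilent 4×180K protein-binding microarrays carried double-stranded probes. Their 34-nt variable regions held direct-repeat seeds, single-nucleotide variants, half-site ablations and random human genomic background sequences. Arrays were incubated 1 h with ligand-free nuclear receptor dimers in PBS pH 7.4, 2% milk, 0.02% Triton X-100, 1 mM DTT, 0.2 mg/mL BSA and 0.4 mg/ml salmon testes DNA. Antibodies against each partner (one per run) detected binding, and scanned fluorescence was regression-normalized. Binding z-scores use random background probes as reference.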
row,Sequence,PBM binding z-score
1,CGTACTAGGTCAAGGACAGTGAATCTCCGCACGC,1.19
2,AGAATGAGGTTATACGTAGATCAGGGAAGAAAGT,1.2
3,CCTTACGGGTCACTGACACGTTATAGCATTTGGA,3.1
4,CGAACTATGTCATTGACAGGACAGTGAATAGTAA,0.0899
5,AGAACGAGGGCAATGAATTGATAGCACGGGTGGC,0.372
6,TCTTGTAGATCAAAGGTTAAGGAAGCCGAAGCCT,2.01
7,GCTCACGGGTCAAAGGTTATAGCATGAATAGAAT,6.14
8,ATCTCTAGGTAACAAGTTCTGTGAAAGAGAGGAC,0.15
9,GCTCGGAGGACAAGGTCAGAACTTTGTCCGTAGA,1.87
10,CCTTACGGATCACTGACAGGTTATAGCATTTGGA,0.356
11,ATACCAAGGTGATCGTGAGGTCGTTGGTACTAAC,2.89
12,ATCTCTAGGTAACAAGTTCAGTGACAGAGAGGAC,1.61
13,TAGCCTAGGTCATTTAGGGGCCAGTATAGAAAGC,2.34
14,CGTCCAAGGTCAATGCTAGTTCAGTGAAAGCATT,5.51
15,CCTACTGGGGCAAAAAGGTCATTGATGCCGATAA,5.17
16,ACAGACAGGTGAGTGAAGGTAACTAAGCTGGACG,-0.279
17,CAAACTAGGTCAAGTTCAAAGTCGGTTTGTGCCA,5.1
18,CAAACTAGGTCAAGAGGTCATAGTCCGCTTCCCG,5.98
19,ACAGACAGTTGATGAAGGTAACTCAGGCTATCAT,0.245
20,ATCTCTAGGTAAAGATGGTTCAGTGAATGCAAAT,0.269
21,TCTAACAGGCCAGAGGGTCACTCAAGAGGTACGG,1.86
22,TCTGGCAGGCCAGAGGGTCACTCAAGAGGTACGG,1.59
